Source: PubChem
MITF TRPM1 inh: inhibitors of MITF-dependent TRPM1 promoter reporter, primary screen, cell-based, SK-MEL-5, single point, luciferase; SK-MEL-5 TRPM1 promoter luciferase, 24 h; inhibition, % at 12.5 µM; 330,000 tested, 0.83% active;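 active = mean inhibition across replicates of 60% or more, whatever share of single replicates reaches that level; inconclusive = some that reach 60%, reason not given; inactive = mean inhibition across replicates below 60%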
TROY NFkB inh: inhibitors of TROY-driven NF-kB signaling, primary screen, Q293 LMP1-TROYcd cells, NF-kB luciferase, uHTS. Q293 LMP1-TROYcd NF-kB luciferase reporter, 4 h. inhibition, % at 10 µM. 360,000 tested, 0.98% active. AID 1347056, 2019;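 active = compounds whose plate-normalised and pattern-corrected inhibition of the luciferase reporter signal at the single screening dose is 50% or more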
TWEAK-Fn14 inh: inhibitors of TWEAK-Fn14 signaling, primary screen, luciferase reporter cells, uHTS; TWEAK-stimulated Fn14 reporter cells, luciferase luminescence, 8 h; 360,000 tested, 2% active; inhibition, % at 10 µM; in the data active = inhibition above about 50%
Shn3 inh set2: reduction of Shn3 3'UTR firefly luciferase signal, primary screen, Schnurri-3 inhibitor project, cell-based, Clone20 osteoblasts, set 2 | Clone20 osteoblast Shn3 3'UTR firefly luciferase, 24 h | inhibition, % at 12.5 µM | 360,000 tested, 0.52% active;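 active = mean inhibition of at least 75% with every replicate also reaching 75%; inconclusive = mean inhibition at least 75% but some replicate below; inactive = mean inhibition below 75%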
HIF-2a block: HIF-2a reporter inhibitors, primary screen, luminescence, 786-0 RCC cells | 786-0 RCC cells HIF-2a reporter, luciferase luminescence, overnight | inhibition, % at 18.8 µM | 360,000 tested, 0.72% active | AID 624352, 2012;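 active = inhibition of the luminescence signal of 40% or more relative to plate controls, in a single-dose primary screen at 18.75 µM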
LMP1 NFkB inh: EBV LMP1-driven NF-kappaB luciferase reporter inhibitors, primary screen, cell-based, luminescence, single point; LMP1-induced NF-kappaB luciferase reporter cells; inhibition, % at 12.5 µM; 350,000 tested, 0.69% active; AID 504558, 2011; in the data active = inhibition above about 41%; inconclusive = no clear call, values can overlap the other calls
Large screens that a line does not name were inactive. In the library only some 3.4% were active in any assay of this set; here they are far more common.

CC1=C(C(=O)Nc2ccccc2)C(c2ccco2)C(C#N)=C(SCC(=O)OC(C)C)N1 (centres undefined)	TWEAK-Fn14 inh 59.3
CCNc1ccc(C(=O)N/N=C/c2c(C)nn(-c3ccccc3)c2N2CCCC2)cc1[N+](=O)[O-]	none
CCNc1c(NC(=O)c2ccc3c(c2)OCO3)c(=O)oc2ccccc12	none
N#Cc1ccccc1CSc1ccc(-c2nc3ccccc3[nH]2)cn1	TROY NFkB inh 59, TWEAK-Fn14 inh 59
CSc1nc(Cl)c(Br)c(Nc2c[nH]c(=O)[nH]c2=O)n1	none
O=C(NCCn1cc(SCc2ccccc2F)c2ccccc21)c1c(F)cccc1F	TWEAK-Fn14 inh 62.2, Shn3 inh set2 inconclusive (no result: MITF TRPM1 inh)
CCOc1ccc(-c2nc(CSCC(=O)NCc3ccco3)c(C)o2)cc1	TWEAK-Fn14 inh 65, LMP1 NFkB inh 60
CCc1noc(C)c1C(=O)N(C)CC(=O)Nc1ccc(OC)cc1	none
C#CCOCCOCCOCCNc1nc(N2CCOCC2)nc(N2CCN(C(=O)[C@H](CO)n3cc([C@@H](N)C(C)C)nn3)CC2)n1	none
COc1cccc(OC)c1C(=O)NNC(=O)c1cccc(COc2ccc3c(c2)CCC3)c1	none
CC(C)(C)OC(=O)N/N=C\c1ccc([N+](=O)[O-])s1	TROY NFkB inh 66.3, TWEAK-Fn14 inh 90.5
OCC(O)C1OC(c2ccccc2)OC(CO)C1O (centres undefined)	none
Cc1ccccc1OCc1nnc(SCC(=O)Nc2ccc3c(c2)oc2ccccc23)n1C	none
CC(C)[C@H](NC(=O)c1ccccc1Cl)C(=O)Nc1nc(-c2ccccn2)cs1	none
O=C(c1ccc(S(=O)(=O)c2ccccc2Cl)c([N+](=O)[O-])c1)N1CCCCCC1	TWEAK-Fn14 inh 66
Cc1ccc(S(=O)(=O)CC2CSc3nc4ccccc4n32)cc1 (centres undefined)	Shn3 inh set2 90.2
COc1ccc(C(=O)Nc2ccc(-c3ccc(C)o3)cc2)cc1S(=O)(=O)N1CCOCC1	TROY NFkB inh 51, TWEAK-Fn14 inh 82
COc1ccccc1C(=O)N(CCC1CCCN1C)c1nc2ccccc2s1 (centres undefined)	TROY NFkB inh 89.0, TWEAK-Fn14 inh 100.9
C[C@@H]1CN([C@H](C)CO)S(=O)(=O)c2ccc(C#Cc3ccccc3F)cc2O[C@H]1CN(C)C(=O)c1ccc2c(c1)OCO2	none (no result: MITF TRPM1 inh)
O=C(CCCCCCC(=O)Nc1ccccc1)NO	MITF TRPM1 inh 84
COc1ccccc1N(Cc1ccccc1)S(=O)(=O)c1cccc(C(=O)Nc2cc(C)ccn2)c1	TROY NFkB inh 55, TWEAK-Fn14 inh 66
COc1ccccc1/C=N/NC(=O)CSc1ccc2ccccc2n1	TWEAK-Fn14 inh 52
C[C@@H]1CC2=C(C(=O)OC(C)(C)O2)[C@H](c2ccc(Cl)cc2)O1	none (no result: MITF TRPM1 inh, Shn3 inh set2, LMP1 NFkB inh)
COc1ccc(/C=C2\SC(=S)N(CCC(=O)NCCCn3ccnc3)C2=O)cc1	HIF-2a block 40
CCNC(=O)C1CCCN(C(=O)c2ccc(-c3ccccc3)cc2)CC1 (centres undefined)	none (no result: MITF TRPM1 inh, LMP1 NFkB inh)
Cc1ccc(S(=O)(=O)N[C@H](C(=O)N2CCC(C(=O)N[C@@H](CC(=O)O)C(=O)O)CC2)C(C)C)cc1	LMP1 NFkB inh 74.4
Cc1ccc(CN2CC(N3CCCCC3)CS2(=O)=O)cc1 (centres undefined)	none (no result: MITF TRPM1 inh, LMP1 NFkB inh)
Cc1cc(C)cc(CC(=O)N2CCC2(C)C(=O)NS(=O)(=O)c2cccc(F)c2)c1 (centres undefined)	none (no result: MITF TRPM1 inh, LMP1 NFkB inh)
COc1ccc(-c2cc(NC=O)c3ncc(-c4ccc(OC)c(OC)c4)n3c2)cc1	none (no result: MITF TRPM1 inh, LMP1 NFkB inh)
Cc1ccc(-c2nc(N)sc2C)cc1	TROY NFkB inh 88.2
Cc1nonc1C1CCCN1Cc1cn[nH]c1-c1ccc(-c2ccccc2)cc1 (centres undefined)	none
COc1ccc(/C=C/C(=O)Nc2ccc(C(C)=O)cc2)cc1S(=O)(=O)N1CCOCC1	none (no result: MITF TRPM1 inh)
CC(C)CC(=O)[C@@H](O)Cc1ccc(O)cc1	none (no result: MITF TRPM1 inh, Shn3 inh set2, LMP1 NFkB inh)
COc1ccccc1-c1ncn(Cc2cccc(-c3ccccc3)c2)c1-c1ccco1	none (no result: MITF TRPM1 inh, TROY NFkB inh, TWEAK-Fn14 inh, Shn3 inh set2, LMP1 NFkB inh)
O=C1CN(S(=O)(=O)c2cc(Br)ccc2Br)CCN1	none (no result: MITF TRPM1 inh)
CSc1ccc(C=NNc2ccc(S(=O)(=O)Nc3ccccc3C(=O)O)cc2[N+](=O)[O-])cc1	none
C[C@@]12C(=O)N(Cc3ccccc3)CC(=O)N1[C@H](/C=C/c1ccccc1)[C@@H]1C(=O)N(c3ccccc3)C(=O)[C@@H]12	LMP1 NFkB inh 82 (no result: TROY NFkB inh, TWEAK-Fn14 inh, Shn3 inh set2, HIF-2a block)
Cc1cccc(C(=O)OC2CCOC2=O)c1O (centres undefined)	TWEAK-Fn14 inh 89
